Here are results for 36 compounds from PubChem BioAssay (Tox21).

A number with no mark means an inactive call. Records with an inconclusive call do not appear. Activity calls are given as the source filed them. Calls follow the shape of the full dose curve.

Assay [1] deals with Acetylcholinesterase (Homo sapiens) (UniProt P22303). Description: Acetylcholinesterase (AChE) small molecule antagonists: colormetric cell-based qHTS assay (AID 1347395). Also: nearly all actives have a fitted effect of over 30% in size. The essentials: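 Quantitative HTS in attached SH-SY5Y cells: 30 min compound exposure, then 90 min with acetylthiocholine and DTNB at 37 C; colour from thiocholine reports AChE activity.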
Acetylcholinesterase (Homo sapiens), sequence (P22303 whole entry, looked up): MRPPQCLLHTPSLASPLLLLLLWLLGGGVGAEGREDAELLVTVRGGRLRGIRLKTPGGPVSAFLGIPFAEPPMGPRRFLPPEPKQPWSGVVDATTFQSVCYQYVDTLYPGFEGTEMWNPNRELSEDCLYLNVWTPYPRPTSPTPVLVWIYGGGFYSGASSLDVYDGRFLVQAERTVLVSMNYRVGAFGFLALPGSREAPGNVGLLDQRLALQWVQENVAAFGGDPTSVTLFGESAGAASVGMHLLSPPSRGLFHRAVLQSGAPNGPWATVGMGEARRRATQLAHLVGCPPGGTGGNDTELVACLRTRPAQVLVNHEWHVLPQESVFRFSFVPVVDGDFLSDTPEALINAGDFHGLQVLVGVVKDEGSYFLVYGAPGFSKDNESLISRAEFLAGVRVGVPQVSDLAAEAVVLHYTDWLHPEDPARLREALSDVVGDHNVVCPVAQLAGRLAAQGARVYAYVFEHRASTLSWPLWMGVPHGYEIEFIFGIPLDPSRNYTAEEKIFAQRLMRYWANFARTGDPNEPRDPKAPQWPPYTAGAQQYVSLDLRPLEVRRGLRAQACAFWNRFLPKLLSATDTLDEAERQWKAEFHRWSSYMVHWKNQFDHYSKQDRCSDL
For assay [2] the target is unchanged. Description: Acetylcholinesterase (AChE) small molecule antagonists: enzyme-based qHTS assay (AID 1347397). Also: nearly all actives have a fitted effect of over 55% in size. Also: potency is read from the fitted curve at half-maximal effect. Conditions: Potency: AChE enzyme activity inhibition; outcome: AChE enzyme activity inhibition. The essentials: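 Tox21 library chemicals are tested in qHTS format against recombinant human AChE. The enzyme, dispensed at 50 mU/mL, sits with compound for 30 min at room temperature. A DTNB–acetylthiocholine cocktail follows, and colour is read after 10 min.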
On the technique in general: In qHTS, concentration-response curves come from the screen itself.

For assay [3] the target is unchanged. Description: Acetylcholinesterase (AChE) small molecule antagonists: fluorescence cell-based qHTS assay (AID 1347398). Also: nearly all actives have a fitted effect of over 50% in size. Conditions: Potency: AChE activity; outcome: AChE activity. The procedure, abridged:
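Cellular AChE inhibition: SH-SY5Y cells treated with test chemical for 30 min at 37 C, then acetylthiocholine hydrolysis followed over 40 min at room temperature via thiocholine-reactive Thiolite Green fluorescence (490/520 nm).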

Assay [4] has the same target. Description: Acetylcholinesterase (AChE) small molecule antagonists: enzyme-based qHTS assay with human liver microsomes (AID 1347399). Also: nearly all actives have a fitted effect of over 60% in size. Conditions: Potency: qHTS inhibition; outcome: qHTS inhibition. The procedure, abridged: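 Recombinant human AChE (50 mU/mL in the enzyme mix) and human liver microsomes (0.25 mg/mL final) were preincubated with compound and NADPH (0.25 mg/mL final) for 30 min at 37 C. Acetylthiocholine/DTNB was then added; thiocholine was read colorimetrically after 10 min at room temperature.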
% is scaled to controls: 0 for no effect and ±100 for the full control effect.

`Nc1ccc(S(=O)(=O)O)cc1`: the Potency result in assay [1], in assay [2], in assay [3] and in assay [4] was “inactive” each time.

For the compound `CN(N=O)C(=O)N[C@@H]1[C@@H](O)[C@H](O)[C@@H](CO)O[C@@H]1O`, the Potency entry in assay [1], in assay [2], in assay [3] and in assay [4] was “inactive” in each case.

`CC(=O)/C=C/C1C(C)=CCC(C)C1(C)C` (centres undefined): the Potency result in assay [1], in assay [2], in assay [3] and in assay [4] was “inactive” each time.

As for `C=C/C=C/C=C/CCCCC`, the activity, negative = inhibition in assay [1] was 0.16% [at 23.6 µM]. The figures for the activity change, negative = inhibition in assay [2], in assay [3] and in assay [4] were 0.676% [at 23.6 µM], -10.6% [at 23.8 µM] and -1.78% [at 23.6 µM], respectively.

For `C=CCCCCCCCCOC(C)=O`, the Potency entry in assay [1], in assay [2], in assay [3] and in assay [4] was “inactive” throughout.

Consider `CCCCCCC1CCCC(=O)O1` (centres undefined), for which the Potency entry in assay [1], in assay [2], in assay [3] and in assay [4] was “inactive” in each case.

In the case of `Cc1cc(C)cc(OCC2CNC(=O)O2)c1` (centres undefined), the Potency result in assay [1], in assay [2], in assay [3] and in assay [4] was “inactive” in each case.

Turning to `O=C(O)CNC(=O)c1ccccc1`, the Potency result in assay [1], in assay [2], in assay [3] and in assay [4] was “inactive” in each case.

For `CC(C(=O)O)c1ccc2c(c1)CC(=O)c1ccccc1S2` (centres undefined), the Potency result in assay [1], in assay [2], in assay [3] and in assay [4] was “inactive” in each case.

As for `Nc1ccc2c(O)cc(S(=O)(=O)O)cc2c1`, the Potency result in assay [1], in assay [2], in assay [3] and in assay [4] was “inactive” in each case.

As to `CC(C)n1nc(-c2cc3cc(O)ccc3[nH]2)c2c(N)ncnc21`, the Potency result in assay [1], in assay [2], in assay [3] and in assay [4] was “inactive” each time.

For `CCCN(CCC)C(=O)C(CCC(=O)OCCCN1CCN(CCOC(=O)Cc2c(C)n(C(=O)c3ccc(Cl)cc3)c3ccc(OC)cc23)CC1)NC(=O)c1ccccc1` (centres undefined), the Potency result in assay [1], in assay [2], in assay [3] and in assay [4] was “inactive” in each case.

On to `CC(=O)Oc1ccc(C2(c3ccc(OC(C)=O)cc3)Oc3ccccc3NC2=O)cc1`, for which the Potency entry in assay [1], in assay [2], in assay [3] and in assay [4] was “inactive” in each case.

Regarding `Oc1ccc2c(c1)OC[C@@H](N1CCC(O)(c3ccc(F)cc3)CC1)[C@H]2O`, the Potency entry in assay [1], in assay [2], in assay [3] and in assay [4] was “inactive” in each case.

`CC1=CCC2CC1C2(C)C` (centres undefined): the Potency result in assay [1], in assay [2], in assay [3] and in assay [4] was “inactive” each time.

For `C[Si](NC1CCCCC1)(NC1CCCCC1)NC1CCCCC1`, the Potency entry in assay [1], in assay [2], in assay [3] and in assay [4] was “inactive” each time.

With `OC1OCCOC1O` (centres undefined), the Potency entry in assay [1], in assay [2], in assay [3] and in assay [4] was “inactive” each time.

Consider `CC(=O)N(O)CCCCCNC(=O)CCC(=O)N(O)CCCCCNC(=O)CCC(=O)N(O)CCCCCN`, for which the compound was called inactive in assay [1], in assay [2], in assay [3] and in assay [4].

With `O=C(O)CN(CCN(CC(=O)O)CC(=O)O)CCN(CC(=O)O)CC(=O)O`, the activity, negative = inhibition in assay [1] is 0.969% [at 23.6 µM]. In addition, the activity change, negative = inhibition in assay [2] is 0.748% [at 23.6 µM]; in assay [3], 7.05% [at 23.8 µM]; in assay [4], 0% [at 23.6 µM].

Turning to `CC(Cl)COP(=O)(OCC(C)Cl)OCC(C)Cl` (centres undefined), the Potency entry in assay [1], in assay [2], in assay [3] and in assay [4] was “inactive” each time.

For `CCCCC[C@H](O)/C=C/[C@H]1[C@H](O)CC(=O)[C@@H]1C/C=C\CCCC(=O)O`, the Potency entry in assay [1], in assay [2], in assay [3] and in assay [4] was “inactive” throughout.

Consider `CSc1ccc(Cl)cc1`, for which the Potency entry in assay [1], in assay [2], in assay [3] and in assay [4] was “inactive” each time.

`CC(=O)Nc1ccc(N=Nc2cc(C)ccc2O)cc1`: the Potency result in assay [1], in assay [3] and in assay [4] was “inactive” throughout. Besides, in assay [2], the Potency is 22.4 µM (active).

Take `O=C(O)CNCC(=O)O`: in assay [1], the activity, negative = inhibition was 1.88% [at 10.5 µM]. The figures for the activity change, negative = inhibition in assay [2], in assay [3] and in assay [4] were -0.541% [at 10.5 µM], -0.972% [at 10.5 µM] and -0.995% [at 10.5 µM], respectively.

For the compound `CSCC[C@H](NC(=O)[C@H](Cc1c[nH]c2ccccc12)NC(=O)CCNC(=O)OC(C)(C)C)C(=O)N[C@@H](CC(=O)O)C(=O)N[C@@H](Cc1ccccc1)C(N)=O`, the Potency result in assay [1], in assay [2], in assay [3] and in assay [4] was “inactive” each time.

With `CCCCCCCCCCCCCCCCCCOCC(O)CO` (centres undefined), the Potency result in assay [1], in assay [2], in assay [3] and in assay [4] was “inactive” in each case.

In the case of `NNc1nc(-c2ccc([N+](=O)[O-])cc2)cs1`, the Potency result in assay [1], in assay [2], in assay [3] and in assay [4] was “inactive” in each case.

Take `CC(=O)NCc1c(I)c(NC(C)=O)c(I)c(C(=O)O)c1I`: the Potency entry in assay [1], in assay [2], in assay [3] and in assay [4] was “inactive” each time.

As for `CCNC(=O)N1CCN(CCCC(c2ccc(F)cc2)c2ccc(F)cc2)CC1`, the Potency entry in assay [1], in assay [2], in assay [3] and in assay [4] was “inactive” each time.

Take `CN1CCN(c2c(F)cc3c(=O)c(C(=O)O)cn4c3c2SCC4)CC1`: the Potency entry in assay [1], in assay [2], in assay [3] and in assay [4] was “inactive” throughout.

For the compound `CC(=O)OC1CC(C)OC(C)O1` (centres undefined), the Potency entry in assay [1], in assay [2], in assay [3] and in assay [4] was “inactive” throughout.

As for `Cc1cccc(NC(=S)N(C)C)c1`, the Potency result in assay [1], in assay [2], in assay [3] and in assay [4] was “inactive” each time.

As for `O=C(O)c1ccc(S(=O)(=O)O)cc1C(=O)O`, the Potency result in assay [1], in assay [2], in assay [3] and in assay [4] was “inactive” throughout.

Regarding `CCC(C(=O)O)c1ccc(N2Cc3ccccc3C2=O)cc1` (centres undefined), the Potency result in assay [1], in assay [2], in assay [3] and in assay [4] was “inactive” each time.

Regarding `CCCCCCCCCCCCCCCCC`, the Potency entry in assay [1], in assay [2], in assay [3] and in assay [4] was “inactive” each time.

Consider `CCCC(C)c1ccccc1O` (centres undefined), for which the Potency result in assay [1], in assay [2], in assay [3] and in assay [4] was “inactive” each time.
